Test results: PubChem BioAssay AID588692 (Broad Institute, 2011)
The campaign covered roughly 360,000 compounds. About 830 (0.23%) were called active.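 Rule for the calls: active = mean luciferase reporter signal, scaled so untreated is 0 and the glycosylation-blocking control 100, at or above a set limit in every replicate; inconclusive = mean reaches the limit but not every replicate does; inactive = mean below the limit.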 Shown is part of a subset that was picked to be rich in actives.

Test: increase of ERlucT glycosylation luciferase signal, primary screen, N-linked glycosylation inhibitor project, D54 ERlucT cells, luminescence, set 2 (AID 588692);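 note: luciferase carries N-glycosylation sites so blocking glycosylation raises the light; 0% = median of neutral control wells and 100% = median of 100 nM tunicamycin wells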
Details: 24 h, at 12.5 µM, stronger effect = higher value, percent of 100 nM tunicamycin response
In the case of CN(C)c1ccc(S(=O)(=O)NCC(=O)NCC2CCCCC2)cc1[N+](=O)[O-], the reporter increase is reported as -0.935% (inactive). With Cc1ccc(Nc2nc(N)nc(CN3CCN(Cc4ccccc4)CC3)n2)cc1Cl the reporter increase was 49% (active). With CN(C(=O)CSc1nnc(-c2ccc3c(c2)OCO3)o1)C1CCS(=O)(=O)C1 (centres undefined) the reporter increase was 1% (inactive). With Cc1cccn2cc(-c3cccc(S(=O)(=O)N4CCCCC4)c3)nc12 the reporter increase was -0.565% (inactive). With COc1ccc(OC)c2[nH]c(=O)c(CCNC(=O)C(=O)c3c[nH]c4ccccc34)cc12 the reporter increase was -0.931% (inactive). For CC/C(=N/Nc1ccccc1)c1cnnc(SC)n1, the reporter increase was 0.994% (inactive). In the case of COCCNC(=O)CN1C(=O)CSc2ncccc21, the reporter increase is reported as 3.24% (inactive). For O=C(O[C@H]1[C@H](Cc2ccccc2)NS(=O)(=O)[C@H]2C[C@@H]3C=C[C@]12O3)c1ccc([N+](=O)[O-])cc1, the reporter increase was 2.96% (inactive). For CCN(CC)C(=O)CSc1nnc(-c2cnccn2)n1-c1ccc(C)cc1, the reporter increase was 1.32% (inactive). In the case of O=C(c1ccc(N2CCCC2=O)cc1)N1CCN(c2ccc(C(F)(F)F)cc2[N+](=O)[O-])CC1, the reporter increase is reported as -1.99% (inactive). In the case of CN(C)C(=O)N=NC(=O)N(C)C, the reporter increase is reported as 0.968% (inactive). With C[C@@H]1C[C@@H]2O[C@H]2/C=C\C=C\C(=O)Cc2c(Cl)c(O)cc(O)c2C(=O)O1 the reporter increase was -14.3% (inactive). With C=CCn1c(SCC(=O)NCC2CCCO2)nc2sc(C)c(C)c2c1=O (centres undefined) the reporter increase was -1.1% (inactive). With Cc1ccc(S(=O)(=O)NC(=O)N2CCCN(Cc3ccc(F)cc3)CC2)cc1 the reporter increase was -2.48% (inactive). For COc1ccccc1CNC(=O)c1cc(-c2cc(F)ccc2OC)n[nH]1, the reporter increase was 0.448% (inactive). In the case of Cc1ccccc1NC(=O)c1ccc(COc2ccc3c(C)cc(=O)oc3c2)cc1, the reporter increase is reported as -2.09% (inactive). With COc1cc(CCN=Cc2ccccc2O)c([N+](=O)[O-])cc1OC the reporter increase was 2.9% (inactive). In the case of CC1(C)Cc2c(cnn2-c2cccc(F)c2)C(NC(=O)c2cc[n+]([O-])cc2)C1 (centres undefined), the reporter increase is reported as 1.53% (inactive). For CC(=O)c1ccc(S(=O)(=O)NC2CC(=O)N(c3ccc4c(c3)OCCO4)C2)cc1 (centres undefined), the reporter increase was 0.667% (inactive). With Cc1nc(-c2ccccc2)sc1-c1nnc(C2CC2)o1 the reporter increase was 0.986% (inactive). For O=C(Nc1ccccc1F)c1ccc(S(=O)(=O)N2CCCCCC2)cc1, the reporter increase was -0.684% (inactive). With Cc1cc(C(=O)NC2CC(C)(C)Cc3c2cnn3-c2ccccc2)n[nH]1 (centres undefined) the reporter increase was -9.34% (inactive). With CSc1ccc(/C=N/N2CCN(Cc3ccccc3Cl)CC2)cc1 the reporter increase was 2.53% (inactive). For CN(C)S(=O)(=O)c1ccc(N2CCCC2)c(C(=O)Nc2cccc(F)c2)c1, the reporter increase was 48.8% (active). For Cc1ccc(F)c(S(=O)(=O)NC(=O)C2(C)CCN2C(=O)CCc2cccs2)c1 (centres undefined), the reporter increase was 2.26% (inactive). For CC(C)C[C@H](NC(=O)NCCc1ccc(Cl)cc1)C(=O)O, the reporter increase was 0.0345% (inactive). For C1CC1Cc1noc(CN2CCN(CC3CC3)CC2)n1, the reporter increase was -0.901% (inactive). With O=C1C2C3C=CC(C3)C2C(=O)N1c1ccc(S(=O)(=O)Nc2nccs2)cc1 (centres undefined) the reporter increase was -0.133% (inactive). With O=C(OC(C(=O)NC1CCCC1)c1ccc(F)cc1)c1ccno1 (centres undefined) the reporter increase was 3.11% (inactive). In the case of CC12CN(Cc3ccccc3)CC(C)(CN(Cc3ccccc3)C1)C2=NO, the reporter increase is reported as -0.263% (inactive). In the case of COC(=O)c1ccc(C(=O)NC2CC(C)(C)Cc3c2cnn3-c2ccc(F)cc2)nc1 (centres undefined), the reporter increase is reported as 26.7% (active). In the case of CCOc1ccc2c(=O)c(-c3ccc4c(c3)OCCCO4)c(C)oc2c1, the reporter increase is reported as -1.81% (inactive). In the case of O=C(CCN1C(=O)C2CCCCC2C1=O)Nc1ccc(OC(F)F)cc1 (centres undefined), the reporter increase is reported as 0.177% (inactive). With CCn1c(SCC(=O)NC2CC2)nnc1-c1ccccc1OC the reporter increase was 1.11% (inactive). For O=C(COc1ccc(Cl)cc1)Nc1ccc2oc(=O)ccc2c1, the reporter increase was -2% (inactive). In the case of CCc1nnc(NC(=O)C2CC(=O)N(c3ccc4c(c3)OCCO4)C2)s1 (centres undefined), the reporter increase is reported as 1.58% (inactive). For COCCCn1c(SCC(=O)Nc2oc(C)c3c(C)n[nH]c(=O)c23)nc2sc3c(c2c1=O)CCC3, the reporter increase was 4.94% (inactive). For O=C(/C=C/c1ccc(Cl)cc1)N1CCN(c2ccccc2[N+](=O)[O-])CC1, the reporter increase was 0.213% (inactive). With COc1cccc(CNC(=O)Cn2c(=O)oc3cc(S(=O)(=O)N4CCCCC4)ccc32)c1 the reporter increase was -0.785% (inactive). In the case of Cc1cc(F)ccc1N1CCC(N2CCN(C)C(CCO)C2)CC1 (centres undefined), the reporter increase is reported as -1.14% (inactive). With COc1ccc(C)cc1NC(=O)CSc1cccc[n+]1[O-] the reporter increase was 1.45% (inactive). In the case of O=[N+]([O-])c1ccc(C=Nc2ccc(Cl)cc2Cl)s1, the reporter increase is reported as 36.7% (active). For Cc1ccc(C(=O)Nc2ccc3c(c2)OCCO3)cc1S(=O)(=O)N1CCOCC1, the reporter increase was -2.07% (inactive). With Nc1ccc(C(=O)Nc2ccccc2N)cc1 the reporter increase was 69.6% (active). For O=C(COC(=O)Cn1cnc2ccccc21)Nc1cccc2c1C(=O)c1ccccc1C2=O, the reporter increase was 103% (active). For O=C(Cc1ccccc1)Nc1ccc(C(=O)Nc2ccccc2C(=O)O)cc1, the reporter increase was 1.55% (inactive). In the case of Cc1sc2ncnc(SCC(=O)Nc3ccc(CN4CCCC4)cc3)c2c1C, the reporter increase is reported as -0.51% (inactive). In the case of Cc1sc2c(c1C)c(=O)n(-c1ccccc1)c1nncn21, the reporter increase is reported as 3.73% (inactive). For CCCNC(=O)C1(C)CCN(C(=O)c2cc(F)ccc2C)C1 (centres undefined), the reporter increase was -0.06% (inactive). For Cc1cc(C)c2c(=O)n3c(nc2c1)C(CC(C)C)NC(=O)c1cc2ccccc2cc1-3 (centres undefined), the reporter increase was -7.33% (inactive). With Cc1ccc(C(=O)Nc2ccc(NC(=O)c3cccs3)cc2)c(C)c1 the reporter increase was 47.6% (active). With COc1cc(OC)c2c(-c3cccc(-c4cccc(N)c4)c3)cc(=O)oc2c1 the reporter increase was 4.55% (inactive). For COCCCNC(=O)c1ccc(-c2c(C)noc2C)c2ccoc12, the reporter increase was 19.8% (inactive). For Fc1ccc2nc(-c3ccccc3)nc(SCc3nnc(-c4ccccc4)o3)c2c1, the reporter increase was -4.84% (inactive).
